BoNT F protease: BoNT F light chain protease inhibition; Multiplex microsphere protease cleavage assay, flow cytometry; inhibition, % at 10 µM; 0.22% of 360,000 active; in the data active = inhibition above about 35%, passing the limit was not always enough; inconclusive = no clear call, values can overlap the other calls; note: plate controls were buffer without enzyme for full effect and enzyme alone for no effect
Autofluor counter: flagged as autofluorescent in microsphere protease counterscreen. AID 624483. compound autofluorescence counterscreen, microsphere flow cytometry; stronger effect = higher value. 3.1% of 360,000 active. fluorescence intensity (no concentration beside the values); in the data active = fluorescence intensity above about 16000; inconclusive = no clear call, values can overlap the other calls
Anthrax LF prot: anthrax lethal factor protease inhibition. AID 588501. P15917. inhibition, % at 10 µM. 0.12% of 360,000 active. multiplex microsphere protease cleavage assay, LF; note: plate controls were buffer without enzyme for full effect and enzyme alone for no effect
Target sequence (P15917 whole entry, looked up): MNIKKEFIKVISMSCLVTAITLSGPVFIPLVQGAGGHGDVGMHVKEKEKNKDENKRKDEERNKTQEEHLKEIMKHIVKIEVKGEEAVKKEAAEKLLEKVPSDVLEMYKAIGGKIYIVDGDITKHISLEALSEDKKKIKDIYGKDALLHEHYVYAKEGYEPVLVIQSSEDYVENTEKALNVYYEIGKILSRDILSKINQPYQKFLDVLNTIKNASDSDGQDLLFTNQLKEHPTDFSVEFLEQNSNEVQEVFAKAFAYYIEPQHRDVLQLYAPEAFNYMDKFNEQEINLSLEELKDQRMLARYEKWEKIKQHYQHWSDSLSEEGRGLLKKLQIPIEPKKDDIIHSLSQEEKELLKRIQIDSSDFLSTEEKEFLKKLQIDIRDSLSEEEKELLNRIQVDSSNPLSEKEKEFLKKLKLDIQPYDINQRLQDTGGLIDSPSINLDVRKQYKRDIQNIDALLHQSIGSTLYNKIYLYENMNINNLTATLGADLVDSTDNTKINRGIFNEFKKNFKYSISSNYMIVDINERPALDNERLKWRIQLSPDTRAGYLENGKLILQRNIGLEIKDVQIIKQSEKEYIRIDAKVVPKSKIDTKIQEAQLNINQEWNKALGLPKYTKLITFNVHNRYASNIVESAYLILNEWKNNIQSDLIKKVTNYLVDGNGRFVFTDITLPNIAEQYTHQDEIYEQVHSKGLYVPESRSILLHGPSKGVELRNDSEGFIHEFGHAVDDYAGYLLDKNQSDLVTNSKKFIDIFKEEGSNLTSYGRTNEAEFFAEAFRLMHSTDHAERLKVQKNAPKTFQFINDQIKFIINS
BoNT A protease: blocks Botulinum neurotoxin A light chain protease; multiplex microsphere protease substrate cleavage, flow cytometry; inhibition, % at 10 µM; 0.17% of 360,000 active; note: plate controls were buffer without enzyme for full effect and enzyme alone for no effect
MazF activator: activators of E. coli MazEF toxin-antitoxin RNase | FAM/BHQ RNA-DNA oligo cleavage fluorescence, 5 h | activation, % at 20 µM | 0.32% of 350,000 active; in the data active = activation above about 50%
Starred values were filed as active, the others as inactive; ? = inconclusive; / = not tested or not shown; + = active, no number. This is a sample that favours compounds with a hit; in the whole collection about 3.6% have one here. Cut-off read from the data, not from the text of the source, unless noted: active = inhibition above about 30%; inconclusive = no clear call, values can overlap the other calls; inactive = below that.

SMILES	BoNT F protease	Autofluor counter	Anthrax LF prot	BoNT A protease	MazF activator
Cc1ccc(/C=C2\SC(=S)N(Cc3ccccc3)C2=O)o1	11	4741	36*	48*	15
COC(=O)C(Cc1ccc(O)cc1)NC(=O)NC12CC3CC(CC(C3)C1)C2 (stereo not given)	-1	4077	2	-3	-1
CCCc1cc(=O)[nH]c(Nc2ccc(N3CCCCC3)cc2)n1	-14	20834*	-9	2	11
CCOC(=O)CN1CCC(C2(c3cc4ccccc4[nH]3)OCCO2)CC1	0	3941	4	0	7
NC(=O)CSc1nnc(Cn2c(=O)sc3ccccc32)n1-c1ccccc1	-4	5641	-9	0	11
COC(=O)[C@]12CCCCC=C1N(CCC1=CCCCC1)C(=O)[C@H](CC(=O)NCCCN1CCCC1=O)C2	-10	5853	-1	0	/
CCSc1nnc(NC(=O)C(C)(C(F)(F)F)C(F)(F)F)s1	-2	16389*	-7	0	5
COc1ccc(N(CCOc2ccccc2)S(=O)(=O)c2ccccc2)cc1	-5	5308	?	0	0
O=C(NC(Cc1ccccc1)C(=O)N1CCN(S(=O)(=O)c2ccccc2)CC1)c1ccccc1 (stereo not given)	12	4175	0	3	1
CC1(C)CC(=O)C=C(c2ccc(Oc3ccccc3)cc2)C1=O	-1	3621	4	2	-10
Cc1ccc(Nc2nnc(SCC(=O)Nc3ccc(S(=O)(=O)N4CCOCC4)cc3)s2)cc1	-3	22187*	-3	-1	7
COc1ccc(CN2C(=O)C(CC(=O)NC3CCCCC3)CC(C(=O)N(C)C)=C2C)cc1 (stereo not given)	-2	3578	2	0	4
CN(/N=C/c1cccnc1)c1cnn(-c2ccc(F)c(Cl)c2)c(=O)c1Cl	36*	11535	-20	?	-4
COCc1ccc(C(=O)NC2CCCc3c2cnn3-c2cc(C)cc(C)c2)s1 (stereo not given)	12	5616	-1	1	15
Oc1ccc(C=Nc2cccc3ccccc23)c(O)c1	7	3199	7	1	-3
Cc1ccc(CNC(=O)C(C)OC(=O)c2ccco2)cc1 (stereo not given)	4	22466*	0	?	6
CC(C)(C)OC(=O)N1CCC[C@H]1C(=O)NCc1ccc(F)cc1F	2	5959	9	1	/
CCN(CC)c1ncnc2c1ncn2[C@H]1CN(Cc2ccc(-c3ccccc3)cc2)C[C@@H](CO)O1	2	3660	0	0	/
Cc1nn(Cc2ccccc2)c(C)c1NC(=O)c1cccs1	4	10350	0	1	-22
CCOc1cc2[nH]c(=S)n(C(C)C)c(=O)c2cc1OCC	-3	21566*	-5	0	4
CCOc1ccc(N=Cc2c(O)n(-c3cc(C)cc(C)c3)c(=O)[nH]c2=O)cc1	?	4627	-10	?	5
COc1ccc(Cc2c(-c3cccc(Br)c3)nc3cc(C)c(Br)c(C)n23)c(C)c1	5	4530	0	1	/
CC1CCCCN1C/C=C/c1ccccc1[N+](=O)[O-] (stereo not given)	-1	23342*	0	-3	-1
O=C(O)CCSc1nc2ccccc2s1	1	22416*	-4	2	4
Cc1nc(-c2ccccc2)sc1C(=O)O	2	4649	0	0	-12
SMILES	BoNT F protease	Autofluor counter	Anthrax LF prot	BoNT A protease	MazF activator
Nc1nnc(SCC(=O)N2CCN(c3cccc(Cl)c3)CC2)n1-c1ccccc1	-3	23616*	-3	0	0
CNS(=O)(=O)c1ccc(CCC(=O)N2CCOCC2)cc1	?	3301	-6	3	7
Cc1ccccc1C1C(C#N)=C2N=C(N)c3ccccc3N2C2=C1C(=O)CCC2 (stereo not given)	-2	6090	2	1	-5
C/C(Cl)=C\Cn1c(NCCc2ccccc2)nc2c1c(=O)n(C)c(=O)n2C	36*	6537	0	?	0
Cc1ccc2cc3cc(C(=O)NCCCN4CCCC4=O)oc3nc2c1	1	6512	-3	-2	11
C=CCNC(=S)NNC(=O)c1cccn(Cc2ccc(Cl)c(Cl)c2)c1=O	-9	5648	-2	-1	-3
COc1cc(OC)cc(-c2nc3cc(C)ccc3o2)c1	-2	22263*	-10	-1	-6
O=C(COC(=O)CC12CC3CC(CC(C3)C1)C2)Nc1ncc(Cl)cc1Cl	-6	24856*	-2	-3	-10
CC1(C)Cc2nc3n[nH]c(N)c3cc2CO1	-4	24639*	-2	-3	-12
COc1ccc(-n2ncc(C(C)NS(=O)(=O)c3cc(C)sc3C)c2C)cc1 (stereo not given)	-3	3535	-1	0	0
CCOC(=O)C1CCCN(Cc2ccc3c(c2)OCO3)C1 (stereo not given)	-4	16327*	-1	0	1
Cn1c(=O)c2c(nc(NCc3ccco3)n2Cc2ccc(Cl)cc2Cl)n(C)c1=O	-7	24075*	-4	-4	17
CN(C(=O)COC(=O)c1ccc2c(c1)OCCO2)C1CCCCC1	-9	?	3	-3	-2
CC(C)c1nnc(NC(=O)CSc2nc3ccccc3s2)s1	5	20149*	-12	4	0
CCCn1c(Nc2nc3ccccc3n2C)nc2ccccc21	28	10831	0	3	1
CCCN(CCC)S(=O)(=O)c1ccc(NS(=O)(=O)c2ccc(F)cc2)cc1	-1	17098*	-3	-2	6
COc1ccccc1N(C(=O)c1snc(C(N)=O)c1N)C(C(=O)NCCC(C)C)c1ccco1 (stereo not given)	5	18096*	-2	4	-25
O=C(CN1C(=O)c2ccccc2C1=O)Nc1sc2c(c1C(=O)NCC1CCCO1)CCC2 (stereo not given)	-1	22614*	0	0	0
O=C(CCNS(=O)(=O)c1ccc(Cl)cc1)NCc1cccnc1	-1	23127*	-3	-1	-1
COc1ccc(CCNC(=O)c2cc(C(C)C)on2)cc1OC	-9	6917	-7	-1	4
COc1ccc(OC)c(NC(=O)C2(C)CCN2Cc2ccccc2OC(F)F)c1 (stereo not given)	-2	3701	-5	0	/
CC(=O)Oc1ccc(-c2cccc(C(=O)NCCO)c2)cc1	-1	2077	-3	0	7
Cc1cccc(Cn2c(Sc3nc(C)cs3)nc3c2c(=O)[nH]c(=O)n3C)c1	4	19241*	-3	?	2
CC(=O)C1=CCC(c2ccccc2F)N(S(=O)(=O)c2ccc(C)cc2)C1 (stereo not given)	4	5925	-3	1	/
Cc1ccc(S(=O)(=O)/N=C(\Sc2ccccc2)c2ccccc2)cc1	-6	24784*	0	-2	-14
CCCOc1cccc(-c2cc(C(=O)NNC(=S)NCC)c3ccccc3n2)c1	-4	24056*	-3	-3	-2
CC(C)n1nc(C(=O)Nc2nnc(SCc3c(Cl)cccc3Cl)s2)c2ccccc2c1=O	13	19535*	0	10	-12
COC(=O)[C@]12CCCCC=C1N(Cc1ccccc1)C(=O)[C@H](CC(=O)NCC1CCCCC1)C2	-12	6568	-9	-1	/
Cc1ccc(-c2nnc(SCC(=O)O)n2N)cc1	-1	22439*	0	?	1
